Experimental data from PubChem BioAssay (NCI).
The panel holds about 79,000 compounds, 15% with a hit somewhere; the sample as a whole holds those more often. Rule as the data show it: active = growth inhibition above about 70%; inactive = the rest.

Columns and labels:
[1] = NCI Yeast Anticancer Drug Screen. Data for the rad50 strain (AID 155);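 also: 0% = growth of vehicle-only cultures of the same strain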; conditions: S. cerevisiae rad50 strain growth inhibition; at 50.0 µM; stronger effect = higher value
In short: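 A DNA repair-deficient yeast mutant serves as the test organism; compound-induced growth inhibition is calculated against vehicle-treated cells.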

[2] = NCI Yeast Anticancer Drug Screen. Data for the mec2-1 strain (AID 157); conditions: S. cerevisiae mec2-1 strain, at 50.0 µM, stronger effect = higher value
In short: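 Cells of the genetically defined mec2-1 yeast strain are incubated with test compound. Inhibition of growth is calculated against vehicle-treated controls.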

[3] = NCI Yeast Anticancer Drug Screen. Data for the sgs1 mgt1 strain (AID 161);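 also: 0% = growth of cultures given vehicle only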; conditions: S. cerevisiae sgs1 mgt1 strain, at 50.0 µM, stronger effect = higher value
In short: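 Test agents were incubated with a DNA-repair-mutant yeast strain. Growth was then read and compared against vehicle-treated controls.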

[4] = NCI Yeast Anticancer Drug Screen. Data for the cln2 rad14 strain (AID 165);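 also: 0% = growth equal to vehicle treated cultures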; conditions: S. cerevisiae cln2 rad14 strain, at 50.0 µM, stronger effect = higher value
In short: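 The screen exposed genetically defined yeast (cln2 rad14) to test compounds and scored growth inhibition relative to vehicle-treated controls.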

[5] = NCI Yeast Anticancer Drug Screen. Data for the bub3 strain (AID 167); conditions: S. cerevisiae bub3 mutant strain, at 50.0 µM, stronger effect = higher value
In short: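 Inhibition values come from growth of compound-treated mutant yeast normalised to vehicle-treated controls.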

[6] = NCI Yeast Anticancer Drug Screen. Data for the mlh1 rad18 strain (AID 175); conditions: S. cerevisiae mlh1 rad18 strain growth inhibition; at 50.0 µM; stronger effect = higher value
In short: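 Compound-treated yeast growth, normalised to vehicle controls. Strain bears defined DNA repair mutations.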

Measured: growth inhibition

O=C1c2ccc([N+](=O)[O-])cc2C(=O)N1CCBr
inactive: [1] 27.4% | [2] -13.2% | [3] 16.6% | [4] -10.2% | [5] 31.7% | [6] 13.1%

O=C1Nc2cc(F)ccc2C1=O
inactive: [1] 15.5% | [2] 15.1% | [3] 7.95% | [4] 10.7% | [5] 19.6% | [6] 19.4%

Cn1c2ccccc2c2nnc(N/N=C/c3cccnc3)nc21
inactive: [1] -39.1% | [2] -36.5% | [3] -17.4% | [4] -44.6% | [5] -5.05% | [6] -5.7%

O=C(O)c1cc(Br)c(O)cc1O
inactive: [1] -11.4% | [2] -17.6% | [3] -3.35% | [4] 9.35% | [5] -5.25% | [6] 7%

COC(=O)C(CC(=O)Nc1ccc(Cl)c(Cl)c1)C(=O)C(=O)NC1C2CC3CC(C2)CC1C3 (configuration not stated)
inactive: [1] -3.15% | [2] 13.8% | [3] -14.1% | [4] 7.8% | [5] -8.65% | [6] -9.05%

CC1=N/C(=C\c2cccs2)C(=O)O1
inactive: [1] 26.6% | [2] 30.5% | [3] 28.1% | [4] 20.5% | [5] 22.9% | [6] 28.9%

CN(C)Cc1cc(O)c(O)c(CN(C)C)c1
inactive: [1] -16.6% | [2] -19.9% | [3] -8.45% | [4] 5.4% | [5] -40.2% | [6] 13.1%

O=C(Cc1ccccc1)NC(CSSCC(NC(=O)Cc1ccccc1)C(=O)O)C(=O)O (configuration not stated)
inactive: [1] 26.3% | [2] 10.8% | [3] 36.6% | [4] -37.1% | [5] 3.2% | [6] 11.1%

CCCCN(CCCC)CC(O)c1cc(-c2c(Cl)cccc2Cl)nc2c(Cl)cc(Cl)cc12 (configuration not stated)
inactive: [1] 53.3% | [2] 55.3% | [3] 55% | [4] 13.8% | [5] 20.8% | [6] 64.1%

O=C(Nc1ccccc1C(=O)NCc1ccccc1)/C(=C/c1ccccc1)NC(=O)c1ccccc1
inactive: [1] 7.25% | [2] 6.9% | [3] -0.95% | [4] 4.05% | [5] 6.8% | [6] -34.7%

COC(=O)Oc1ccccc1C(=O)O
inactive: [1] -25.2% | [2] -22.6% | [3] -15.6% | [4] 0.2% | [5] -24.6% | [6] -5.55%

COC(=O)/C=C1\SC(OC)(N(C)c2ccccc2)N(C)C1=O (configuration not stated)
inactive: [1] -25.6% | [2] 9.6% | [3] 22.7% | [4] -10.4% | [5] -0.8% | [6] 19.1%

O=C(NC(CSC(=O)c1ccccc1)C(=O)O)c1ccccc1 (configuration not stated)
inactive: [1] 3.2% | [2] -8.5% | [3] -2.6% | [4] -22.1% | [5] 6.8% | [6] 7.45%

CC(C)C(=O)/C=C/c1ccc(Cl)c(Cl)c1
inactive: [1] 41.2% | [2] 28.2% | [3] 26.4% | [4] -1.85% | [5] 18.9% | [6] 26.8%

O=C1c2ccccc2OC(Cl)(c2ccccc2)C1Cl (configuration not stated)
inactive: [1] -15.1% | [2] -2.4% | [3] -7.5% | [4] -21.8% | [5] 22.7% | [6] 2%

O=C(O)CCc1ccccc1CC(=O)O
inactive: [1] 12.8% | [2] -9.95% | [3] -10.8% | [4] -10.1% | [5] -12.3% | [6] 13.2%

O=C(O)Cc1ccc([N+](=O)[O-])cc1
inactive: [1] 21.1% | [2] -11.3% | [3] 36.1% | [4] 15.2% | [5] 12.8% | [6] 4.75%

COc1ccc2nc(NC(=O)C(=O)C(C(=O)c3ccccc3-c3ccccc3)C3OC(=O)c4ccccc43)sc2c1 (configuration not stated)
inactive: [1] -3.6% | [2] 9.75% | [3] -14.2% | [4] 0.7% | [5] -1.1% | [6] -16.1%

C=C1C(=O)OC2C[C@@]3(C)CCCC(=C)C3CC12 (some centres not stated)
inactive: [1] 21.4% | [2] 21.1% | [3] 32.1% | [4] 28.6% | [5] 20.6% | [6] 13%

COc1ccc(CC(=O)O)cc1OC
inactive: [1] 23.9% | [2] 0.55% | [3] 17.6% | [4] -24.4% | [5] -5.95% | [6] 23.9%

CC(=O)OCCn1cnc2c(NCC=C(C)C)ncnc21
inactive: [1] -28.4% | [2] -12.4% | [3] -40% | [4] 0.75% | [5] 7.5% | [6] -45%

N#CCCc1ccc[nH]1
inactive: [1] -15.8% | [2] -8.45% | [3] -7.95% | [4] 10.6% | [5] 5.6% | [6] -5.85%

CN(C)c1cc(-c2ccccc2)oc(=O)c1Cl
inactive: [1] 11.6% | [2] -19.8% | [3] -24.2% | [4] -22.2% | [5] -16.2% | [6] -9.15%

COC1(CCO)CC=CCC1(CCO)OC (configuration not stated)
inactive: [1] -2.45% | [2] -20.4% | [3] -19.3% | [4] 13.3% | [5] -19.4% | [6] -7.9%

CCN(CC)C(=O)CCC(=O)O
inactive: [1] 0.4% | [2] -13.3% | [3] -14.7% | [4] 3.3% | [5] 0.55% | [6] 24.7%

O=C(c1ccccc1)C12CCC3CC(CC(C3)C1)C2
inactive: [1] -18.1% | [2] 8.25% | [3] 11.5% | [4] 6.05% | [5] 16.4% | [6] 9.65%

CN(C)CCSS(=O)(=O)O
inactive: [1] -4.9% | [2] -23.1% | [3] -26.3% | [4] 16.6% | [5] -19.1% | [6] -14.2%

Cc1ccc(NC(=S)Nc2ccccc2C)nc1
inactive: [1] 5.95% | [2] 9.35% | [3] 27.9% | [4] 13.1% | [5] 2.6% | [6] 18.9%

CC1CN(C(=O)Cn2cnc([N+](=O)[O-])n2)CC(C)O1 (configuration not stated)
inactive: [1] 7.65% | [2] 14.2% | [3] 2.75% | [4] 65.2% | [5] 29.8% | [6] 12.7%

CCS(=O)(=O)CCNC(=O)NS(=O)(=O)c1ccc(C)cc1
inactive: [1] -2.2% | [2] -7.85% | [3] -11.8% | [4] -1.2% | [5] 7.7% | [6] 0.9%

CCN(CC)CCOc1c(C)cccc1C
inactive: [1] -5.15% | [2] 3.45% | [3] -13.1% | [4] -14.2% | [5] 12.1% | [6] -2%

COc1ccc(C2Cc3cc(OC)c(OC)cc3C(c3ccccc3)N2)cc1OC (configuration not stated)
inactive: [1] 8.7% | [2] 18.7% | [3] 16.7% | [4] 12.5% | [5] -1.25% | [6] 30.5%

Nc1nc(Cc2ccccc2)cs1
inactive: [1] 24.7% | [2] 24.7% | [3] 16.1% | [4] 7.5% | [5] 3.35% | [6] 12.6%

O/N=C/c1cccc[n+]1Cc1ccccc1
inactive: [1] -4% | [2] 6.3% | [3] 0.95% | [4] -23.9% | [5] 4.85% | [6] 1.25%

Nc1cccc(Nc2nc3ccccc3nc2NS(=O)(=O)c2ccccc2)c1
inactive: [1] 18.5% | [2] 22.6% | [3] 14.6% | [4] -11.3% | [5] -2.5% | [6] -9.1%

NC(=O)c1ccc2c(c1)-c1nc-2nc2[n-]c(nc3nc(nc4[n-]c(n1)c1ccc(C(N)=O)cc41)-c1ccc(C(N)=O)cc1-3)c1ccc(C(N)=O)cc21.[Co+2]
inactive: [1] -7.55% | [2] 4.65% | [3] 1.8% | [4] 29.2% | [5] 35% | [6] 4.35%

O=C(Cc1ccccc1)c1c[nH]c2c(O)ccc(O)c12
inactive: [1] -15.1% | [2] -9.25% | [3] -12.3% | [4] -49.1% | [5] -13.9% | [6] -8.45%

CCSc1n[nH]c(=O)nc1SC
inactive: [1] 4.3% | [2] -3.25% | [3] -3.9% | [4] -67% | [5] -19.5% | [6] -0.35%

Fc1ccc(-c2cc(-c3cc(-c4ccc(F)cc4)n[nH]3)[nH]n2)cc1
inactive: [1] 20.6% | [2] 9.2% | [3] 25.9% | [4] 6.6% | [5] 9.4% | [6] 32.1%

S=C1Cc2c(-c3ccccc3)cc(-c3ccc(Cl)cc3)nc2-c2ccccc2N1
inactive: [1] 8.75% | [2] -3.85% | [3] 5.65% | [4] 2.55% | [5] 6.75% | [6] -4.25%

CCCCOCCOC(=O)C(C)O (configuration not stated)
inactive: [1] 18.9% | [2] 13.7% | [3] 11.9% | [4] 6.6% | [5] -1% | [6] 6.4%

Cc1ccc(-c2cc(C(=O)NN)c(C#N)c(=O)[nH]2)cc1
inactive: [1] 11.4% | [2] 0.55% | [3] -0.85% | [4] 15.1% | [5] -13.2% | [6] 26.1%
